# In the supplement of paper PMC12067093, “Discovery and optimisation of a covalent ligand for TRIM25 and its application to targeted protein ubiquitination” (Chemical Science, 2025):
# About 21,000 targets were measured; listed, in parts, are those with the largest changes and a random draw of the rest.
# Compound: CC1Cc2ccccc2N1C(=O)C1CCCN(C1)C(=O)CCl (mixture of isomers) [TRIM25 ligand 11 (diastereomer mixture)]
# Test: probe-labelled cysteine peptide fold change vs DMSO (competition) (log2 fold change); higher = less target engagement (more negative = stronger competition)
# Settings: THP-1, incubation time: 4 h
# 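Note: competitive chemoproteomic profiling in live THP-1 cells with an iodoacetamide desthiobiotin (IA-DTB) probe, comparing probe-labelled peptide intensities in compound-treated cells against DMSO-treated controls.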
# Chain of UniProt O75563 (O75563 whole entry, looked up): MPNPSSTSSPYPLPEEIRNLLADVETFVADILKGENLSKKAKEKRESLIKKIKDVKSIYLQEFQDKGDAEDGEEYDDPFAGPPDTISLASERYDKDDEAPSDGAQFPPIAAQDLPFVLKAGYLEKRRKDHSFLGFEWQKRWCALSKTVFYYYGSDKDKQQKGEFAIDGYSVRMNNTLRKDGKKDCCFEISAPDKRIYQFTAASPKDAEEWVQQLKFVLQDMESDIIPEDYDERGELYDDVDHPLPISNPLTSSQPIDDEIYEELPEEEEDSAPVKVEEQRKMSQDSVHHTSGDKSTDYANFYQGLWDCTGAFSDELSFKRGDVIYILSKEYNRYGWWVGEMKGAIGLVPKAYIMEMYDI
# Chain of UniProt Q99590 (Q99590 whole entry, looked up): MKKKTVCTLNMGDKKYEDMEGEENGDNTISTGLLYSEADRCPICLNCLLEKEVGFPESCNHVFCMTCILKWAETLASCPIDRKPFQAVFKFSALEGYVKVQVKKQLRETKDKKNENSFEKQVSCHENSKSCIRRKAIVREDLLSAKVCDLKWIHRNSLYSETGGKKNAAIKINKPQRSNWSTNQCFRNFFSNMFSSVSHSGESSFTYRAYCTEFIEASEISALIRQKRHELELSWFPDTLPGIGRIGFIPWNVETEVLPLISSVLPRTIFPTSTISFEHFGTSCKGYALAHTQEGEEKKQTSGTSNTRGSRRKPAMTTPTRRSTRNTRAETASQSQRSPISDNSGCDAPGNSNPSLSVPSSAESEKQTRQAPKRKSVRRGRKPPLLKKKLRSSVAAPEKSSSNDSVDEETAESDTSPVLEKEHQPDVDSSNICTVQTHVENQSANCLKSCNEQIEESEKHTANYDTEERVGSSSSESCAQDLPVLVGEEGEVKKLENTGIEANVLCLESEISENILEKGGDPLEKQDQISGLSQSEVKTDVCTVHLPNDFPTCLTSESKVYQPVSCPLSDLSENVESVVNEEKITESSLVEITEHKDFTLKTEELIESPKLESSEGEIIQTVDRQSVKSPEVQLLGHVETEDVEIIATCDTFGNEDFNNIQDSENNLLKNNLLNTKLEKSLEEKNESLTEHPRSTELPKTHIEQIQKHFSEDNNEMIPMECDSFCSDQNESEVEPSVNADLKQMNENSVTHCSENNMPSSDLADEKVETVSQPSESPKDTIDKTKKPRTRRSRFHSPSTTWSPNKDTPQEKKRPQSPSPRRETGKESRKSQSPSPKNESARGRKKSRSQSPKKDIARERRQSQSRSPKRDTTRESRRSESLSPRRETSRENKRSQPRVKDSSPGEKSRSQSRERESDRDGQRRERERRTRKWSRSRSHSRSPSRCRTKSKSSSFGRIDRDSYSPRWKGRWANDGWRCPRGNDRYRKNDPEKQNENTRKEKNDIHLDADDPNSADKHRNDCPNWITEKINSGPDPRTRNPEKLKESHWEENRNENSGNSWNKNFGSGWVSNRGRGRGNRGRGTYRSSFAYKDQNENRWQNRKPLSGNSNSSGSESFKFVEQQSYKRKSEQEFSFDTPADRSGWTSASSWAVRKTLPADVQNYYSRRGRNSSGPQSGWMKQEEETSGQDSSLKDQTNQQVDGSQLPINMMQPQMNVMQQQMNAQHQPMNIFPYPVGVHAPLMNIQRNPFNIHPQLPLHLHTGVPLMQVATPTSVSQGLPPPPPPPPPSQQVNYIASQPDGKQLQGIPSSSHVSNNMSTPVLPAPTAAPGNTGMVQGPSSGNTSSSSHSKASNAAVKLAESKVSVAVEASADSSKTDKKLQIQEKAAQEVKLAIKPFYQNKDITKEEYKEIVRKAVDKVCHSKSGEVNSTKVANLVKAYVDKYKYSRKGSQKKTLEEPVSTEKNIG
# Chain of UniProt Q9NR31 (Q9NR31 whole entry, looked up): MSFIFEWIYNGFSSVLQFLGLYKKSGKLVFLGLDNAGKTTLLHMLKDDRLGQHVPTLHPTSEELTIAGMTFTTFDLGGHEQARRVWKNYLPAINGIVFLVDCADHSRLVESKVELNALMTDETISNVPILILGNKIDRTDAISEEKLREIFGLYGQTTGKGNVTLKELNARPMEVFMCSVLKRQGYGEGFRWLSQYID
# Chain of UniProt Q9Y6P5 (Q9Y6P5 whole entry): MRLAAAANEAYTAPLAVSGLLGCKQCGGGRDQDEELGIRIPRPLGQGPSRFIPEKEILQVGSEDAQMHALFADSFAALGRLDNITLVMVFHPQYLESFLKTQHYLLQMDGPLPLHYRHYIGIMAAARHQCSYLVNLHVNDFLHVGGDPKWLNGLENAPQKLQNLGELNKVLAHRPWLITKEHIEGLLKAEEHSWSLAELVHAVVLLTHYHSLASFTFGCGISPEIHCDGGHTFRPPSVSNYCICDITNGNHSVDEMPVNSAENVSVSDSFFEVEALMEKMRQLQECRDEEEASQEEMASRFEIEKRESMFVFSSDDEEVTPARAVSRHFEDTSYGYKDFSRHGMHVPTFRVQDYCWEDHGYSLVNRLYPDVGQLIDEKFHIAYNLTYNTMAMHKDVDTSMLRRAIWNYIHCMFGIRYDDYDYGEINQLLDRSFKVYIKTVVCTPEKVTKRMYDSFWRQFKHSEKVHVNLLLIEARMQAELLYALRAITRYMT
# Chain of UniProt O95149 (O95149 whole entry, looked up): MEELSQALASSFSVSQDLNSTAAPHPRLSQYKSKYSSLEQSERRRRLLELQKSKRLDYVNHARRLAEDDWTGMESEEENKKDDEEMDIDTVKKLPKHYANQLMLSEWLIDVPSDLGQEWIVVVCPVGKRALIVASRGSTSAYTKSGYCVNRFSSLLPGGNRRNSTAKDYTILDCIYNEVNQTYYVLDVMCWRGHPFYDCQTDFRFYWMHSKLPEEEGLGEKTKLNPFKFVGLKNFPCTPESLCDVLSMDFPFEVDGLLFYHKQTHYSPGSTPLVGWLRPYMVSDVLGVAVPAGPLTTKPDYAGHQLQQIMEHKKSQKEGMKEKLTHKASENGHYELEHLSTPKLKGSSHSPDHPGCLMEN
# Chain of UniProt P05109 (P05109 whole entry): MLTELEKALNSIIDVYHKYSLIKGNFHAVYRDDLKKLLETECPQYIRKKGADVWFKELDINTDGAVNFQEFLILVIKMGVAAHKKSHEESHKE
# Chain of UniProt Q12824 (Q12824 whole entry, looked up): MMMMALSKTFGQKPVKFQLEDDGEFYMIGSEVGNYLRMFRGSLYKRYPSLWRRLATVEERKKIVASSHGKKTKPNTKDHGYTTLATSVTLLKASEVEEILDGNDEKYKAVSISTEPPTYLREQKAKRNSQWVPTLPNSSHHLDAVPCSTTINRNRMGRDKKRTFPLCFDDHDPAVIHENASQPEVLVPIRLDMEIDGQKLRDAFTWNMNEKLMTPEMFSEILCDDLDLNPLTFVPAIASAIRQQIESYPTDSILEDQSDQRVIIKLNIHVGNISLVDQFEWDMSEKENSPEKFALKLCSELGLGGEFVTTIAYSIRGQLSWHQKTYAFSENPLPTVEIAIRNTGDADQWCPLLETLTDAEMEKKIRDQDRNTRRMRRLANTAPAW
# Chain of UniProt Q6IA17 (Q6IA17 whole entry): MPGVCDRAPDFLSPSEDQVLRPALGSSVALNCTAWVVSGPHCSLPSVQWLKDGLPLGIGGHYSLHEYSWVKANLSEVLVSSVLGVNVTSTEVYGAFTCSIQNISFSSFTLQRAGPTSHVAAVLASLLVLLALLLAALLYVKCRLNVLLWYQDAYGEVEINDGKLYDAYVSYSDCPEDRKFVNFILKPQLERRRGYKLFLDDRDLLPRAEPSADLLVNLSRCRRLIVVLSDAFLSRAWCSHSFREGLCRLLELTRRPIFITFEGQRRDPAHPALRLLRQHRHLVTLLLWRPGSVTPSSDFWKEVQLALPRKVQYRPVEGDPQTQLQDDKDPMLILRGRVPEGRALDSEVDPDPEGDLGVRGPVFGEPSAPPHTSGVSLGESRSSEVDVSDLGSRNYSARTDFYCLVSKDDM
# Chain of UniProt P03973 (P03973 whole entry): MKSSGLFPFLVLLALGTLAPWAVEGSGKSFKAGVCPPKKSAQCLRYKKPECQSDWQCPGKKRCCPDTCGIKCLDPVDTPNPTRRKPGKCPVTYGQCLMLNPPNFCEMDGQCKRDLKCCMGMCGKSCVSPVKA
# Chain of UniProt Q9NXE4 (Q9NXE4 whole entry, looked up): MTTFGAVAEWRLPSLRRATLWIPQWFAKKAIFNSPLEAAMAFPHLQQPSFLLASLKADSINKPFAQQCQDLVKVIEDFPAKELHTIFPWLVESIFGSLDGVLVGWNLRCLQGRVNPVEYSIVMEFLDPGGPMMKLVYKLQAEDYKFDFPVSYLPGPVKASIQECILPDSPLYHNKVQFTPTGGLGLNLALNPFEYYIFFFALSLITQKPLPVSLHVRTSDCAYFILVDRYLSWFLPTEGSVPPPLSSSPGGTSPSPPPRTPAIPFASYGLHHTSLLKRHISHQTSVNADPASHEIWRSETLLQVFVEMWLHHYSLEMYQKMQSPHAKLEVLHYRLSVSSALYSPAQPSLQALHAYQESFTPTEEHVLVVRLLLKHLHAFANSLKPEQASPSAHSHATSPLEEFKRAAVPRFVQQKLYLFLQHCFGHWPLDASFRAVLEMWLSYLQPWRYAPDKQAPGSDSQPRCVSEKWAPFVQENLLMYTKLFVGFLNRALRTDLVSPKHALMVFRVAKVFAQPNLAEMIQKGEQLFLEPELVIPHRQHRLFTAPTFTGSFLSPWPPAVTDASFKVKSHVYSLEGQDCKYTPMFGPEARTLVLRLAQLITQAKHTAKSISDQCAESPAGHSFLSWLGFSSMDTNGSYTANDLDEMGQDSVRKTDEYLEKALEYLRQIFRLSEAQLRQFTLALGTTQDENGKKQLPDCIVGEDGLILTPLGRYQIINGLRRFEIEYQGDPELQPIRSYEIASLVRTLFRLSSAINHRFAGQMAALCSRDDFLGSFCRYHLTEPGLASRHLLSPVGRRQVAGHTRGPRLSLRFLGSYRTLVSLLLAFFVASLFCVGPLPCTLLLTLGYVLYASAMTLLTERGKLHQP
# Chain of UniProt P62316 (P62316 whole entry, looked up): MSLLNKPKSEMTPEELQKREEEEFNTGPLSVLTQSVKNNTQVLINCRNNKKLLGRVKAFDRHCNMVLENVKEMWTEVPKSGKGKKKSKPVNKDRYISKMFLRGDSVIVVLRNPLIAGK
Target,probe-labelled cysteine peptide fold change (10 µM),probe-labelled cysteine peptide fold change (50 µM)
SNRNP200_O75643_576_RLATYGITVAELTGDHQLCK (UniProt O75643),-0.0593,0.102
SNRPD2_P62316_63_AFDRHCNMVLENVK (UniProt P62316),-0.388,-0.34
RPS17_P08708_35_RVCEEIAIIPSKK (UniProt P08708),-0.177,0.0725
SLU7_O95391_445_CCHSFFK (UniProt O95391),0.132,0.191
SRBD1_Q8N5C6_912_SIVCLEDLQIGTVLTGK (UniProt Q8N5C6),0.0769,-0.14
RRP12_Q5JTH9_673_GCQAEADRAEVSR (UniProt Q5JTH9),0.0652,-0.00566
SLC7A7_Q9UM01_349_EGHLPDAICMIHVER (UniProt Q9UM01),0.0357,0.0274
RSL1D1_O76021_96_SDSEDICLFTK (UniProt O76021),-0.0174,-0.141
S100A8_P05109_42_LLETECPQYIR (UniProt P05109),-0.0697,-0.229
SEPT9_Q9UHD8_531_WGTIEVENTTHCEFAYLR (UniProt Q9UHD8),0.0123,-0.0856
SMPD4_Q9NXE4_221_TSDCAYFILVDR (UniProt Q9NXE4),0.14,0.266
RTN3_O95197-3_42_SCSSSCAVHDLIFWR (UniProt O95197),-0.124,-0.737
SMAD9_O15198_93_GLPHVIYCR<|>SMAD3_Q15796_89_GLPHVIYCR<|>SMAD2_Q99717_129_GLPHVIYCR (UniProt Q99717+Q15796+O15198),-0.076,-0.0521
SIGIRR_Q6IA17_174_LYDAYVSYSDCPEDR (UniProt Q6IA17),0.24,-0.151
SAR1A_Q9NR31_178_ELNARPMEVFMCSVLKR (UniProt Q9NR31),-0.614,-0.486
SPATA5_Q8NB90_459_HPSIIFIDELDALCPK (UniProt Q8NB90),-0.0102,-0.321
SRGAP2_O75044_486_TDCSLAR (UniProt O75044),-0.0891,-0.197
SNUPN_O95149_199_GHPFYDCQTDFR (UniProt O95149),0.47,0.00215
SMYD3_Q9H7B4_263_DQYCFECDCFR (UniProt Q9H7B4),-0.0567,0.116

Target,probe-labelled cysteine peptide fold change (10 µM),probe-labelled cysteine peptide fold change (50 µM)
SHMT1_P34896_335_VYQHQVVANCR (UniProt P34896),0.0178,0.112
SESN1_Q9Y6P5_286_QLQECRDEEEASQEEMASR (UniProt Q9Y6P5),-0.00479,-0.0495
SCAF11_Q99590_752_QMNENSVTHCSENNMPSSDLADEK (UniProt Q99590),0.00365,-0.727
SPATA5L1_Q9BVQ7_104_LLLVPCPPLRR (UniProt Q9BVQ7),-0.0644,0.126
RPS6KA3_P51812_436_EDIGVGSYSVCK<|>RPS6KA2_Q15349_429_EDIGVGSYSVCK (UniProt Q15349+P51812),-0.0733,-0.656
RUBCNL_Q9H714_641_QCFQSSECPR (UniProt Q9H714),0.144,0.15
SETDB1_Q15047_385_RCEWIYR (UniProt Q15047),0.156,0.176
RPP40_O75818_49_VSFLIPECGILSEELK (UniProt O75818),0.101,0.161
SLMAP_Q14BN4_120_KVTHGCIVSTIK (UniProt Q14BN4),-0.0304,0.0755
SORBS3_O60504_482_GEHICLIR (UniProt O60504),0.12,0.166
SNRPC_P09234_6_FYCDYCDTYLTHDSPSVR (UniProt P09234),-0.122,-0.874
SLPI_P03973_51+57_YKKPECQSDWQCPGK (UniProt P03973),-0.301,-0.883
SBF1_O95248_839_VCTESGVTSDHLK (UniProt O95248),0.116,0.0908
SRCAP_Q6ZRS2_1926_IFQLSEAHGALAPVYGTEVLDFCTLPQPVASPIGPR (UniProt Q6ZRS2),0.683,0.741
SETX_Q7Z333_1416_CMPSEPETIK (UniProt Q7Z333),-0.13,-0.585
SMARCB1_Q12824_147_NSQWVPTLPNSSHHLDAVPCSTTINR (UniProt Q12824),-0.0549,-0.612
SKAP2_O75563_186_DCCFEISAPDK (UniProt O75563),0.239,0.128
SNX5_Q9Y5X3_250_NVADDYIHTAACLHSLALEEPTVIKK (UniProt Q9Y5X3),-0.0814,-0.118
